D3 ag = qHTS of D3 Dopamine Receptor Agonist: qHTS | D3R DiscoveRx beta-arrestin cells, luminescence, 90 min | max activation, % | 410,000 tested, 0.58% active; in the data active = max activation above about 30%
Target sequence (P35462 whole entry, looked up): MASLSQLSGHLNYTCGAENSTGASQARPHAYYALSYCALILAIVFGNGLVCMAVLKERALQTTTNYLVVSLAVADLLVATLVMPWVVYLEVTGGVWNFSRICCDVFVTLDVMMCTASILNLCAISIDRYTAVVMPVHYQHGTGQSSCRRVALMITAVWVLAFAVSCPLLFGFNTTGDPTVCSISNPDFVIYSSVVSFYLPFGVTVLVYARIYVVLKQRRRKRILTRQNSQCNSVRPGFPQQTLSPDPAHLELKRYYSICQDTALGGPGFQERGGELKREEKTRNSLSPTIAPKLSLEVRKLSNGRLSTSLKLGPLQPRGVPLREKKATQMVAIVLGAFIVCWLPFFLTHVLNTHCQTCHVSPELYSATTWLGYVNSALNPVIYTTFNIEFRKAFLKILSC
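Cells at 1500/well, incubated overnight, then treated with pinned compounds (dopamine as control) for 90 min at 37 degrees C. DiscoveRx reagent added for 30 - 60 minutes at room temperature; luminescence read.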
DRD3 antagonist = qHTS of D3 Dopamine Receptor Antagonist: qHTS | AID 652054, 2013 | max response, negative = inhibition, % | D(3) dopamine receptor (Homo sapiens), P35462 | 360,000 tested, 2.5% active | D3R cells, DiscoveRx beta-arrestin luminescence, antagonist mode; hits give low values; in the data active = max response below about -50%; inconclusive = no clear call, values can overlap the other calls
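Cells expressing the human receptor were seeded at 1500 cells/well, incubated overnight at 37 degrees C in 5% CO2, then exposed to library compounds with dopamine controls for 90 minutes at 37 degrees C before luminescent detection.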
HEK293 tox = qHTS of GLP-1 Receptor Inverse Agonists: Cytotox Screen; HEK293 cAMP-luciferase reporter cells, luminescence, 24 h; Potency, µM (top dose mostly 38.3 µM), hits mostly inhibitors; 410,000 tested, 0.13% active; AID 624418, 2012;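 note: loss of luciferase light is scored as toxicity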
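Compound-treated cells are incubated 24 hr at 37 deg C under 5% CO2 after a 12 hour attachment period, then luciferase detection reagent is added and luminescence is measured following 12 min at room temperature; lowered signal indicates toxicity.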
GLP-1R inv ag = qHTS of GLP-1 Receptor Inverse Agonists (Inhibition Mode). Potency, µM (highest dose often 38.3 µM), usual class: inhibitors. HEK293 GLP-1R CRE-luciferase, luminescence, 24 h; GLP-1R form is constitutively active. AID 624417, 2012. Glucagon-like peptide 1 receptor (Homo sapiens), P43220. 410,000 tested, 1.6% active; note: nearly all actives have a fitted effect of over 55% in size
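Luminescence readout: a drop in cAMP-driven luciferase signal flags inverse agonism at a constitutively active GLP-1R stably expressed in HEK293. Compound exposure lasted 24 hr at 37 deg C, 5% CO2.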
GLP1R ag = qHTS of GLP-1 Receptor Agonists. 380,000 tested, 0.007% active. HEK293 GLP-1R CRE-luciferase, luminescence, 4-6 h; cells express a hypersensitive GLP-1R form. AID 624172, 2012. Glucagon-like peptide 1 receptor (Homo sapiens), P43220. Potency, µM (series often up to 45.6 µM), actives largely listed as activators
ClpP mod = qHTS Assay for Activators of ClpP; ATP-dependent Clp protease proteolytic subunit (Bacillus subtilis (strain 168)), P80244; purified B. subtilis ClpP, FRET peptide cleavage, 20 min; Potency, µM (doses to about 57.5 µM); 340,000 tested, 1.9% active; active = well fitted falling curve with a large enough effect; inconclusive = small, poorly fitted or top-dose-only effect; inactive = no such curve, though single readings can be large or run the other way; note: the source files actives as falling curves though it sought activators and does not explain the sign; nearly all actives have a fitted effect of over 65% in size
Target sequence (P80244 whole entry, looked up): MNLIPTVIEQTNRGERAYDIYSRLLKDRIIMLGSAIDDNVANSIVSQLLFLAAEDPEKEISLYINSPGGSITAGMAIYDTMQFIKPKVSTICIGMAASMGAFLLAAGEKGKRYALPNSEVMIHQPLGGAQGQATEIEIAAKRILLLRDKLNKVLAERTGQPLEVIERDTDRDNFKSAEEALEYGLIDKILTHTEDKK
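ClpP 10 microg/mL final, pH 8 Tris/KCl buffer with BSA, glycerol, Tween-20; compound pinned in; FRET-FV substrate; RT 20 min; Ex320/Em430; ΔFRET vs ADEP 5.8 microM, DMSO, no enzyme.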
Numbers stand for hits; . = inactive; ? = inconclusive; / = not tested or not shown. The list is not random: actives were taken first. Their share in the collection is about 5.7%. Unless noted, calls come from the whole dose curve; as a rule, active = well fitted curve in the direction sought with a large enough effect; inconclusive = small, poorly fitted or top-dose-only effect, or another doubt; inactive = no such curve, though single readings can be large; an effect the other way counts as inactive or inconclusive.

SMILES	D3 ag	DRD3 antagonist	HEK293 tox	GLP-1R inv ag	GLP1R ag	ClpP mod
CCC(=O)Oc1cc(C(C)(C)C)cc2cc(-c3nc(-c4ccc(OC)cc4OC)no3)c(=O)oc12	.	/	.	.	/	.
C#CC1(O)CC[C@H]2[C@@H]3CCC4=CCCC[C@@H]4[C@H]3CC[C@@]21C (stereo not given in full)	.	/	/	/	/	/
COc1ccc(OC)c(CN2C(=O)CSCC2(C)C(=O)NCc2ccccc2)c1 (stereo not given)	.	.	.	.	/	.
Cc1ccc(S(=O)(=O)Cc2ccc(C(=O)N3CCN(c4cccc(C)c4C)CC3)o2)cc1	.	.	?	5µM	.	.
CCc1ccc(CN2CCN(C(=O)c3cccc(OC)c3OC)CC2)cc1	.	-57	.	.	.	.
COc1ccc(NC(=O)C2(C)CCCN(C(C)=O)C2)cc1F (stereo not given)	.	.	.	.	.	.
CCN1CC(CN(C)Cc2cn(-c3ccc(C)cc3)nc2-c2ccc(F)cc2)CC1=O (stereo not given)	.	.	.	?	.	.
COc1cc(SC)ccc1C(=O)Nc1ccc(Cl)cn1	.	.	.	2.2µM	.	/
O=C(c1ccc(Cl)cc1)c1c[nH]c(C(=O)NNc2ccccc2)c1	.	?	?	2µM	.	/
CC1(C)C2CCC1(C)C(NC(=O)COC(=O)c1ccc(S(C)(=O)=O)c([N+](=O)[O-])c1)C2 (stereo not given)	/	/	/	/	/	.
O=C(Nc1ccc2c(c1)nc1n2CCN(Cc2ccccc2)C1)NC1CCCCC1	.	.	.	.	.	28.2µM
O=C(CCSCc1cccc(Cl)c1)NCCC1=CCCCC1	.	.	.	10µM	.	.
CN(CC(=O)Nc1c(Cl)cccc1Cl)C(=O)c1cc(-c2cccs2)nn1-c1ccccc1	.	.	.	?	.	.
CCc1ccccc1NC(=O)CSc1ncccc1C(=O)O	.	/	.	.	/	.
CCOc1ccccc1NC(=O)Cn1cnc2c1c(=O)n(C)c(=O)n2C	.	/	.	.	/	.
Cc1ccc(S(=O)(=O)N(Cc2ccccc2)c2ccccc2C(=O)Nc2ccccc2C(=O)NCc2ccco2)cc1	.	.	.	5.01µM	.	?
COc1ccccc1NC(=O)C(=O)NCC(c1ccc2c(c1)OCO2)N1CCN(C)CC1 (stereo not given)	.	/	.	.	/	.
CCOC(=O)c1ccc(NC(=O)Cn2nc(SC)c(S(=O)(=O)c3ccc(Cl)cc3)c2N)cc1	.	/	.	?	.	.
COc1ccc2c(c1)CCc1sc(NC(=O)c3ccc(C)cc3)nc1-2	.	.	.	.	.	35µM
O=c1oc2ccccc2c(Cl)c1CN1CCCCC1	.	-76.3	.	.	.	.
COc1ccc(-c2ccc3c(c2)C2CC3CCN2)cc1 (stereo not given)	.	.	.	?	.	.
O=C1C2CCCN2C(=O)N1CCCN1CCN(c2cccc(Br)c2)CC1 (stereo not given)	.	-77.8	.	.	.	.
CC1(C(=O)NCc2ccccc2)Cc2c(-c3ccccc3)ccnc2O1 (stereo not given)	.	?	.	?	.	.
COc1cccc(S(=O)(=O)Nc2ccc(C(=O)Nc3ccncc3)cc2)c1	.	.	.	?	.	.
COc1ccc(OCc2cccc(C(=O)NN)c2)cc1	.	.	.	?	.	.
SMILES	D3 ag	DRD3 antagonist	HEK293 tox	GLP-1R inv ag	GLP1R ag	ClpP mod
CCOc1ccc(-c2noc([C@@H]3O[C@H](CO)[C@@H](O)[C@H]3O)n2)cc1	.	.	.	.	.	.
O=[N+]([O-])c1c(Nc2ccccn2)cc(Cl)c2nonc12	.	-85.8	?	?	.	/
COc1ccccc1/C=C/CN1CCC(Oc2cc(C(=O)NC3CC3)ccc2OC)CC1	.	-76.9	.	.	.	.
CCOC(=O)C1=CN(Cc2cccc(F)c2)S(=O)(=O)NC1c1ccc2ccccc2c1 (stereo not given)	.	-59	.	13µM	.	.
N#Cc1nc(-c2ccccc2Cl)oc1N1CCOCC1	.	.	.	.	.	8.9µM
COc1ccc(N2CCN(C(c3cccs3)c3nnnn3C3CCCC3)CC2)cc1 (stereo not given)	.	.	.	.	.	.
CC(=O)Oc1c(-c2ccc(Br)o2)oc2ccccc2c1=O	.	.	.	5.6µM	.	/
Cc1c(C)n(Cc2ccc(F)cc2)c2ccc(C(=O)NCc3ccco3)cc12	.	/	.	?	/	?
O=C(Nc1ccc2c(c1)OCCO2)C(c1cc2ccccc2o1)N1CCN(C/C=C/c2ccccc2)CC1 (stereo not given)	.	-111	.	?	.	.
COc1cc2c(cc1OC)[C@@H](Cc1cc(OC)c(OC)c(OC)c1)[N@+](C)(CCCOC(=O)CC/C=C/CCC(=O)OCCC[N@+]1(C)CCc3cc(OC)c(OC)cc3[C@H]1Cc1cc(OC)c(OC)c(OC)c1)CC2	/	/	/	/	.	/
COCCNC(=S)N/N=C(\C)c1cc2ccccc2o1	.	.	7.9µM	?	.	.
Cc1ccccc1-c1nc(CSc2nc3c(c(=O)[nH]2)CCC3)c(C)o1	30	.	.	.	.	.
CC1=NNC(=O)/C1=C\c1cn(-c2ccccc2)nc1-c1cccs1	.	?	7.9µM	?	.	.
CS(=O)(=O)c1ncc(N(Cc2ccccc2)Cc2ccco2)c(C(=O)Nc2cccc(C(F)(F)F)c2)n1	.	/	.	?	/	.
CCOc1nc(-c2ccc(OC)cc2)ccc1-c1noc(C)n1	.	.	.	.	.	.
CC(C)OC(=O)c1cccc(C(=O)Oc2ccccc2)n1	.	-58.9	.	.	.	.
Cc1cccc(C(=O)Nc2nc3nc(-c4ccccc4)cc(=O)n3[nH]2)c1	.	/	.	.	/	.
Cc1ccccc1CNC(=O)Cn1c(=O)c2cccn2c2cccnc21	.	/	.	.	/	?
CCNc1nnc(-c2ccc(C)cc2)o1	.	.	.	.	.	20µM
O=C(c1ccc2c(c1)N(Cc1ccccc1F)C(=O)c1ccccc1S2(=O)=O)N1CCCCCC1	.	/	.	.	.	.
CC(=O)N1CCCN(Cc2nc(C3(c4ccc(C)cc4)CCCC3)no2)CC1	.	.	.	.	.	/
Cc1cccc(N(CC(O)Cn2c3ccccc3c3ccccc32)S(=O)(=O)c2ccc(F)cc2)c1 (stereo not given)	.	/	?	12.6µM	/	31.6µM
CCCC(=O)Nc1cc2nn(-c3ccc(OC)cc3)nc2cc1C	43	/	.	.	/	.
C=C1NN(CC2CC2)C(=O)N1c1ccc(OCc2ccccc2)cc1	/	/	/	/	/	.
CCOc1ccc(-c2cc3c(=O)n(Cc4nc(-c5ccc(OC(C)C)cc5)oc4C)ccn3n2)cc1Cl	.	/	.	.	.	.
Cc1nc2ccc(S(=O)(=O)NC(C(=O)N3CCN(c4ccc(Cl)cc4)CC3)C(C)C)cc2s1 (stereo not given)	.	/	.	.	.	.
O=C(NC1CCCC1)C(c1ccccc1F)N(C(=O)Cc1cccs1)c1ccc2c(c1)OCCO2 (stereo not given)	.	.	.	10µM	.	.
CCOc1cc(/C=N\Nc2nc(Nc3ccccc3)nc(N3CCOCC3)n2)ccc1OC(=O)c1ccco1	.	.	.	7.1µM	.	.
CCC(=O)N1CCCC(C)(C(=O)NS(=O)(=O)c2ccccc2Cl)C1 (stereo not given)	.	.	.	.	.	.
Cn1nnc2cc(NC(=O)NCc3ccc4c(c3)OCO4)ccc21	.	-90	.	.	.	.

Compound activity from PubChem.
